Several values for one entry are separate records, joined by “and”; a condition that tells them apart may be missing. Identical values can stand only once.
How the values were obtained:
Details in all cases: Compound concentration 20.0 uM, Protein concentration 2.0 uM, Result type QC Liability
[1] = molecular target: Tyrosine-protein kinase ABL1 (Homo sapiens) (UniProt P00519)
[2] = molecular target: Cyclin-dependent kinase 2 (Homo sapiens) (UniProt P24941)
[3] = molecular target: Casein kinase I isoform delta (Homo sapiens) (UniProt P48730)
Sequence of Casein kinase I isoform delta (Homo sapiens) (P48730 whole entry, looked up, canonical isoform): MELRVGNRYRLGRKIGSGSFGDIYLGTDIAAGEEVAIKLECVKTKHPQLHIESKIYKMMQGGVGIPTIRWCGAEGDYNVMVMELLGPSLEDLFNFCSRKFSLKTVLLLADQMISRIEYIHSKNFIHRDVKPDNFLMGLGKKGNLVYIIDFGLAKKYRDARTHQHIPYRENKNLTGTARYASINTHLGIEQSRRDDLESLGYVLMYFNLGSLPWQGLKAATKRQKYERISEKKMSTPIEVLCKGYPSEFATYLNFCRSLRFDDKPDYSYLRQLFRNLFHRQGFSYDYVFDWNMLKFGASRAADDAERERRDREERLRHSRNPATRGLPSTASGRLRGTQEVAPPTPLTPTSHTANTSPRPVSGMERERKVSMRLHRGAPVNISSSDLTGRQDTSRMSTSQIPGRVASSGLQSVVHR

[4] = molecular target: Glycogen synthase kinase-3 beta (Homo sapiens) (UniProt P49841)
Sequence of Glycogen synthase kinase-3 beta (Homo sapiens) (P49841 whole entry, looked up): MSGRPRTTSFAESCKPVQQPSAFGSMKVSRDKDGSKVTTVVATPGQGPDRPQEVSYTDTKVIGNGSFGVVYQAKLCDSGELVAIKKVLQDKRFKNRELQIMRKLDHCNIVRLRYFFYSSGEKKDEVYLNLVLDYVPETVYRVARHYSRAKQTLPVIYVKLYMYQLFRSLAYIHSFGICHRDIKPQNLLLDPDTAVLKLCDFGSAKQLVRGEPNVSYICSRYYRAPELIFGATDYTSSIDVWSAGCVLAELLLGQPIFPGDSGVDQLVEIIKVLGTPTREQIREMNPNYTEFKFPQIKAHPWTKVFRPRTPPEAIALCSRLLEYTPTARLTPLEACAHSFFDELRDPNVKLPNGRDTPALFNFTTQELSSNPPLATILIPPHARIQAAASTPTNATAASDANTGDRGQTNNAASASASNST

[5] = molecular target: Mitogen-activated protein kinase 1 (Homo sapiens) (UniProt P28482)
Sequence of Mitogen-activated protein kinase 1 (Homo sapiens) (P28482 whole entry): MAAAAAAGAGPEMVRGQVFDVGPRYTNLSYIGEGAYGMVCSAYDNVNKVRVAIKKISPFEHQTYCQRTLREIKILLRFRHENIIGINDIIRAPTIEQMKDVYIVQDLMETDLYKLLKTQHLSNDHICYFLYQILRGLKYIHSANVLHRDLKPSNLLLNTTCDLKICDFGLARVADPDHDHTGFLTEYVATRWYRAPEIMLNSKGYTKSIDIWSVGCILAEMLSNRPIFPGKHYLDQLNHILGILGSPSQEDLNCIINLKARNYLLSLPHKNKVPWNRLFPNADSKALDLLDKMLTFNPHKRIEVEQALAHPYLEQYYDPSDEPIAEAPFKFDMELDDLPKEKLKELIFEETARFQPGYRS

[6] = molecular target: T1, Aurora kinase A (Homo sapiens) (UniProt O14965)
T1 sequence (whole entry): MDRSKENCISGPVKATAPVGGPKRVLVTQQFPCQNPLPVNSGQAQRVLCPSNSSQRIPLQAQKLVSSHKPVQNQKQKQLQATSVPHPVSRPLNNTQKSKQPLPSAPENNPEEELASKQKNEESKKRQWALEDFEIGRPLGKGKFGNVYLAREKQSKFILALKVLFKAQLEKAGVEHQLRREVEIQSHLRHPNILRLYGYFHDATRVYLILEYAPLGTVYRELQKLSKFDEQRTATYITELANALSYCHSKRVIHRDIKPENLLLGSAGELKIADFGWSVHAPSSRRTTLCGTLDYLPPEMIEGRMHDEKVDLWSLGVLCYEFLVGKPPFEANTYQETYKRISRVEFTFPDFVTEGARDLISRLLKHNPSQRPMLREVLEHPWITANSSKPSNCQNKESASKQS

Sequence of Tyrosine-protein kinase ABL1 (Homo sapiens) (P00519 whole entry): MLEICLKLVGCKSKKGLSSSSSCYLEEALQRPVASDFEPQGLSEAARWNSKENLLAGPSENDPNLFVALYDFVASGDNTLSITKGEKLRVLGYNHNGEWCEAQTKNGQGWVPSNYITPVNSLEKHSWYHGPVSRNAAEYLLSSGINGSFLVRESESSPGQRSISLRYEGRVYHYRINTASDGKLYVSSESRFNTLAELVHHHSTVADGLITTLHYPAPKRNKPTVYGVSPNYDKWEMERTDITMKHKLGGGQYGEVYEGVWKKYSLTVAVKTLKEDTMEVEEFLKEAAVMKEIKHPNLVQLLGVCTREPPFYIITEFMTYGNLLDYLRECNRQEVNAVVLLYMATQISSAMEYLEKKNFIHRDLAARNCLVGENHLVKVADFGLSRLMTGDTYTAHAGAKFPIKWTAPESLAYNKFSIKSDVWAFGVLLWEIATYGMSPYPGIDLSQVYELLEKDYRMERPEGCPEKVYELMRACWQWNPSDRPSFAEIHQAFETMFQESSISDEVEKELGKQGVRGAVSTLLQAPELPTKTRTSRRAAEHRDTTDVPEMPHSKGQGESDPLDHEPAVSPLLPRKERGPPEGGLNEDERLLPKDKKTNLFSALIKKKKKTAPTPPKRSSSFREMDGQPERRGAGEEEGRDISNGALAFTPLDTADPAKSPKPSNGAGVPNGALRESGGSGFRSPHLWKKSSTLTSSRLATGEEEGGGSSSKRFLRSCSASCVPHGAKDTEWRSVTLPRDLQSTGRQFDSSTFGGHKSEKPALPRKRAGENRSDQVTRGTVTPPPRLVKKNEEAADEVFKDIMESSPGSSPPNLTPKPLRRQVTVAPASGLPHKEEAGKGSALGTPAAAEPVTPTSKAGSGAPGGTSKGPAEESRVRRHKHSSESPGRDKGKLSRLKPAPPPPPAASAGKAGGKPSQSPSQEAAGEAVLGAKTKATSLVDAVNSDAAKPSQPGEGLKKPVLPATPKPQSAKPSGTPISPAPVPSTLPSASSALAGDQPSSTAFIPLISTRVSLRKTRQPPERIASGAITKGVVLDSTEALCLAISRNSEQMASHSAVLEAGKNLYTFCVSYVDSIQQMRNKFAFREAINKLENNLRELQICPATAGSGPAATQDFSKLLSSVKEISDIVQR

Structure (SMILES) | ΔTm [1] | ΔTm [2] | ΔTm [3] | ΔTm [4] | ΔTm [5] | ΔTm [6]
CC(=O)O[C@H]1C(=O)[C@@]2(C)[C@H]([C@H](OC(=O)c3ccccc3)[C@]3(O)C[C@H](OC(=O)[C@H](O)[C@@H](NC(=O)c4ccccc4)c4ccccc4)C(C)=C1C3(C)C)[C@]1(OC(C)=O)CO[C@@H]1C[C@@H]2O | 0.38 °C | 0.99 °C | -0.22 °C | -0.02 °C | 0.57 °C | -0.14 °C
CCN(CC)C(=O)C1CN2CCc3cc(OC)c(OC)cc3C2CC1OC(C)=O (stereo not given) | -0.43 °C | 0.69 °C | -0.03 °C | -1.02 °C | 0.11 °C | -0.04 °C
CN(C)[C@H]1CCN(c2cc(C(F)(F)F)c(C#N)c(Nc3cccc(CCC(=O)O)c3)n2)C1 | -0.06 °C | 0.28 °C | 0.14 °C | 0.08 °C | 0.58 °C | 0.51 °C
COc1cc2c(NC3CCN(C(C)C)CC3)nc(C3CCCCC3)nc2cc1OCCCN1CCCC1 | 0.15 °C | 0.9 °C | 0.11 °C | -0.55 °C | 0.32 °C | 0.5 °C
COCCOCn1c(S(C)(=O)=O)nc2c1c(=O)n(C)c(=O)n2C | 0.21 °C | 0.39 °C | -0.13 °C | -0.24 °C | -0.83 °C | 0.11 °C
COCc1c(-c2cc3cc(C)cc(OC)c3s2)c2c(N)ncnn2c1CN[C@@H]1CCNC1=O | 2.45 °C | 0.59 °C | 0.29 °C | -0.7 °C | 0.28 °C | 3.49 °C
CO[C@H]1C[C@@H]2CC[C@@H](C)[C@@](O)(O2)C(=O)C(=O)N2CCCC[C@H]2C(=O)O[C@H]([C@H](C)C[C@@H]2CC[C@@H](O)[C@H](OC)C2)CC(=O)[C@H](C)/C=C(\C)[C@@H](O)[C@@H](OC)C(=O)[C@H](C)C[C@H](C)/C=C/C=C/C=C/1C | 0.32 °C | -0.19 °C | -0.1 °C | -0.7 °C | -0.72 °C | -0.26 °C
C[C@H](CCC(=O)O)[C@H]1CC[C@H]2[C@@H]3[C@H](O)C[C@@H]4C[C@H](O)CC[C@]4(C)[C@H]3C[C@H](O)[C@]12C | 0.17 °C | 0.08 °C | 0.33 °C | -0.66 °C | 0.4 °C | -1.53 °C
O=C(Nc1ccc(-n2nc(-c3cccnc3)cc2C(F)(F)F)cn1)c1ccc(-c2ccccc2)c(F)c1 | -0.47 °C | -0.05 °C | -0.18 °C | -0.91 °C | 0.06 °C | 0.04 °C
CCCCOc1c(C(=O)c2c(F)cc(C)cc2F)c[nH]c2nncc1-2 | 0.35 °C | 2.95 °C | 0.13 °C | 0.42 °C | 0.05 °C | 0.96 °C
O=C(O)c1ccc2c(c1)nc(NCc1ccccc1)c1ncncc12 | 0.29 °C | 1.34 °C | 0.62 °C | 1.21 °C | 0.05 °C | 1.85 °C
O=C(NCCS(=O)(=O)c1ccc(C(F)(F)F)cn1)c1ccc(Cl)cc1 | 0 °C | 0.73 °C | 0.23 °C | -1.08 °C | 0.3 °C | -0.52 °C
CC[C@@H](CO)Nc1nc(Nc2cccc(NC(=O)C(C)(C)C)c2)ncc1F | 1.74 °C | 1.9 °C | 0.38 °C | 3.34 °C | 0.54 °C | 9.07 °C
COc1cc(N2CCN(C)CC2)ccc1Nc1ncc2c(n1)N(C)c1ccccc1C(=O)N2CC(F)(F)F | 0.67 °C | -0.65 °C | 0.47 °C | -0.83 °C | 0.11 °C | 0.18 °C
CCOC(=O)/N=C(\N)c1ccc(OCc2cccc(COc3ccc(C(C)(C)c4ccc(OC(=O)OCC)cc4)cc3)c2)cc1 | 0.03 °C | -3.47 °C | -11.2 °C | -4.21 °C | -11.6 °C | -7.28 °C
CC(F)(F)CN1C(=O)c2[nH]nc(-c3cccc4[nH]c(=O)oc34)c2C1c1ccc(Oc2cc(C(F)(F)F)cc(C(F)(F)F)c2)cc1 (stereo not given) | 0.76 °C | 0.46 °C | 4.37 °C | -4.17 °C | 1.19 °C | 0 °C
CCNC(=O)c1ccc2c(c1)NC(=O)/C2=C(\Nc1ccc(CN(C)C)cc1)c1ccccc1 | 3.61 °C and 1.55 °C | 0.83 °C and 0.42 °C | 0.37 °C and -0.02 °C | 0.19 °C and -0.61 °C | 0.2 °C and 0.17 °C | 1.4 °C and 0 °C
O=C(CCCCCCc1ccccc1)c1ncc(-c2ccccn2)o1 | 0.19 °C | 0.75 °C | 0.19 °C | -0.85 °C | -0.04 °C | -0.34 °C
CCCS(=O)(=O)N[C@H]1C[C@@H](N(C)c2ncnc3[nH]ccc23)C1 | 1.02 °C | 0.96 °C | 0.73 °C | 1.39 °C | 0.29 °C | 3.25 °C
CN[C@@H](C)C(=O)N[C@H]1CN(C(=O)CC(C)C)CC[C@H]2CC[C@@H](C(=O)NC(c3ccccc3)c3ccccc3)N2C1=O | -0.01 °C | 0.45 °C | 0.05 °C | -0.59 °C | 0.19 °C | 0.17 °C
CC(C)(C#Cc1ccc(NC(=O)COc2ccccc2C(=O)c2ccccc2)c(Cl)c1)C(=O)O | 0.32 °C | -1.47 °C | -0.18 °C | 0 °C | -0.94 °C | 0.27 °C
Cc1nc2ccc(Cl)cc2c(-c2ccccc2)c1CC(=O)O | 0.63 °C | 0.84 °C | 0.35 °C | 0.14 °C | 0.28 °C | 0.17 °C
COc1ccccc1[C@@H]1CNCCC12CCN(C(=O)[C@](OC)(c1ccccc1)C(F)(F)F)CC2 | 0.26 °C | 0.48 °C | 0.35 °C | -1.18 °C | -0.22 °C | -0.11 °C
Cn1nc(C(=O)NCc2ccc(C(=O)O)cc2)cc1-c1ccc2[nH]ccc2c1 | 0.76 °C | 0.58 °C | 0.39 °C | -0.55 °C | 0.47 °C | 0.09 °C
CN(c1ccc(C(F)(F)F)cc1)S(=O)(=O)c1ccc(C(=O)Nc2nc(-c3ccccn3)cs2)cc1 | 7.05 °C | 10.4 °C | 5.15 °C | 13.4 °C | 1.92 °C | 9.24 °C
